Laboratory results reported in the supplement of paper PMC10127200.
Counter-ions that a name gives are not always drawn.

Assays:
Assay in all cases: Euclidean distance of Cell Painting phenotypic profile (signed KS, 77 features) to DMSO centroid (dimensionless distance); 5 or 10 uM (library dependent); higher = stronger phenotypic change vs DMSO (phenoactivity)
Details in all cases: 48 h
786-O = tested on: 786-O
Procedure, shortened: (§1)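 Stained cells were imaged confocally at 20X with 9 fields per well, after 48 h of exposure to library compounds at 10 or 5 uM (set by library; 0.1% DMSO final). The cells were five cancer lines and a healthy fibroblast line. From the images, Harmony extracted 77 features, each expressed as a signed Kolmogorov-Smirnov statistic relative to same-plate vehicle wells. Phenoactivity is measured as Euclidean distance to the median vehicle profile, using plate-position-corrected, correlation-weighted profiles averaged across replicates at the top dose.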

A549 = tested on: A549
Procedure, shortened: as §1

DU145 = tested on: DU145
Procedure, shortened: as §1

FB = tested on: FB
Procedure, shortened: as §1

HEPG2 = tested on: HEPG2
Procedure, shortened: as §1

OVCAR4 = tested on: OVCAR4
Procedure, shortened: as §1

Row | SMILES | Euclidean distance (786-O) | Euclidean distance (A549) | Euclidean distance (DU145) | Euclidean distance (FB) | Euclidean distance (HEPG2) | Euclidean distance (OVCAR4)
1 | COc1ccc2[nH]c([S+]([O-])Cc3ncc(C)c(OC)c3C)nc2c1 (configuration not stated) [Omeprazole Sodium] | 1.03 | 1.11 | 2.39 | 0.71 | 0.957 | 1.07
2 | Cc1ccc(S(=O)(=O)c2ccc([N+](=O)[O-])o2)cc1 | 6.48 | 1.74 | 3.22 | 5.11 | 1.81 | 6.14
3 | NCCCCCNCC12CC3CC(CC(C3)C1)C2 [IEM 1754 dihydrobroMide] | 0.936 | 0.504 | 0.662 | 0.973 | 2.44 | 0.664
4 | CC(C)NC[C@@H](O)COc1ccc(CC(N)=O)cc1 [(R)-(+)-Atenolol HCl] | 0.631 | 0.523 | 0.486 | 0.716 | 0.626 | 0.511
5 | CC(C)(C)NCC(O)COc1cccc2c1CC(O)C(O)C2 (configuration not stated) [Nadolol] | 0.954 | 1.38 | 1.88 | 0.792 | 0.849 | 1.11
6 | Cc1c(O)c(=O)ccn1C [Deferiprone] | 1.58 | 0.809 | 1.07 | 1.18 | 0.561 | 0.947
7 | CC1(C)S[C@@H]2[C@H](NC(=O)C(c3ccccc3)S(=O)(=O)O)C(=O)N2[C@H]1C(=O)O (some centres not stated) [Sulbenicillin Sodium] | 0.75 | 0.447 | 1.14 | 1.28 | 0.601 | 1.09
8 | O=C1[C@@H]2[C@H]3CC[C@H](C3)[C@@H]2C(=O)N1C[C@@H]1CCCC[C@H]1CN1CCN(c2nsc3ccccc23)CC1 [lurasidone] | 1.37 | 1.25 | 1.92 | 1.35 | 0.479 | 1.27
9 | CC(=O)O[C@H]1C[C@@]2(C)[C@@H](C[C@@H](O)[C@H]3[C@@]4(C)CC[C@@H](O)[C@@H](C)[C@@H]4CC[C@@]32C)/C1=C(\CCC=C(C)C)C(=O)O [Fusidine] | 0.63 | 0.807 | 0.822 | 0.84 | 0.634 | 1.3
10 | CC(C)NC[C@H](O)COc1ccc(CCOCC2CC2)cc1 [Levobetaxolol HCl] | 1.03 | 0.954 | 0.622 | 0.99 | 0.412 | 0.877
11 | Cc1ccccc1N1CCN(CCc2nnc3n2CCCC3)CC1 [Dapiprazole Hydrochloride] | 1.23 | 0.715 | 0.81 | 0.786 | 1.09 | 1.17
12 | CC(C)(O)CNc1nc(Nc2ccnc(C(F)(F)F)c2)nc(-c2cccc(C(F)(F)F)n2)n1 [Enasidenib (AG-221)] | 1.17 | 0.727 | 1.69 | 1.4 | 1.82 | 1
13 | CC(=O)N[C@@H](CS)C(=O)O [Acetylcysteine] | 0.996 | 1.28 | 1.2 | 0.709 | 0.571 | 1.6
14 | CC(C)NCC(O)c1ccc(O)c(O)c1 (configuration not stated) [Isoprenaline HCl] | 1.55 | 1.42 | 1.07 | 1.04 | 0.596 | 1.2
15 | CCN1CCN(Cc2ccc(Nc3ncc(F)c(-c4cc(F)c5nc(C)n(C(C)C)c5c4)n3)nc2)CC1 [Abemaciclib] | 4.11 | 4.37 | 3.65 | 4.04 | 3.81 | 3.89
16 | CC(=O)Oc1cc(C(F)(F)F)ccc1C(=O)O [Triflusal] | 1.03 | 1.2 | 0.857 | 0.956 | 0.829 | 1.16
17 | COc1cccc(Nc2c(C(N)=O)cnc3c(C)cc(S(=O)(=O)c4cccc(C(=O)N(C)C)c4)cc23)c1 | 1.2 | 0.89 | 1.05 | 1.95 | 1.19 | 1.48
18 | CC(C)(C)NCC(O)c1ccc(O)c(CO)c1 (configuration not stated) [Salbutamol Sulfate] | 1.57 | 0.928 | 1.27 | 0.735 | 1.31 | 1.78
19 | CCNC(=O)Nc1ccc(-c2nc3c(c(N4CCOC[C@@H]4C)n2)CCN(C2COC2)C3)cc1 | 3.58 | 3.22 | 1.78 | 4.11 | 3.1 | 4.55
20 | O=c1ccc2cc(O)c(O)cc2o1 [Esculetin] | 1.31 | 0.797 | 1.69 | 0.959 | 1.2 | 0.988
21 | Cc1c(Cn2c(C)nc3c(C(=O)O)cc(N4CCOCC4)cc32)cccc1C(F)(F)F | 2.39 | 1.14 | 1.28 | 1.21 | 0.982 | 1.33
22 | COc1cc2ncc(-c3ccccc3)nc2cc1OC [Tyrphostin AG 1296] | 1.46 | 1.34 | 1.58 | 1.3 | 1.42 | 1.6
23 | Oc1ccc(OCc2ccccc2)cc1 [Monobenzone] | 2.36 | 2.32 | 2.56 | 1.45 | 0.99 | 2.11
24 | CC1CS(=O)(=O)CCN1/N=C/c1ccc([N+](=O)[O-])o1 (configuration not stated) [Nifurtimox] | 1.55 | 0.675 | 1.08 | 0.936 | 1.04 | 1.33

Row | SMILES | Euclidean distance (786-O) | Euclidean distance (A549) | Euclidean distance (DU145) | Euclidean distance (FB) | Euclidean distance (HEPG2) | Euclidean distance (OVCAR4)
25 | O=c1c(O)c(-c2cc(O)c(O)c(O)c2)oc2cc(O)cc(O)c12 [Myricetin] | 0.872 | 2.24 | 2.15 | 1.76 | 1.1 | 2.1
26 | COc1cc2ncnc(Sc3nnc(C)s3)c2cc1OC | 1.26 | 1.44 | 0.977 | 1.09 | 2.45 | 1.9
27 | CC(C)NNC(=O)c1ccncc1 [Iproniazid] | 1.02 | 0.606 | 0.811 | 1.08 | 0.379 | 1.18
28 | CC1(C)[C@@H](O[C@H]2O[C@H](C(=O)O)[C@@H](O)[C@H](O)[C@H]2O[C@@H]2O[C@H](C(=O)O)[C@@H](O)[C@H](O)[C@H]2O)CC[C@]2(C)[C@H]3C(=O)C=C4[C@@H]5C[C@@](C)(C(=O)O)CC[C@]5(C)CC[C@@]4(C)[C@]3(C)CC[C@@H]12 [Diammonium Glycyrrhizinate] | 1.05 | 1.68 | 1.1 | 0.929 | 0.457 | 1.73
29 | Cc1ccccc1C(=O)Nc1ccc(C(=O)N2CCCC(N(C)C)c3ccccc32)cc1 (configuration not stated) [Mozavaptan] | 0.843 | 0.928 | 1.17 | 0.813 | 0.445 | 0.913
30 | COCCNc1cc(NC(=O)N2CCCc3cc(CN4CCN(C)CC4=O)c(C=O)nc32)ncc1C#N | 0.599 | 1.34 | 0.736 | 1.03 | 1.18 | 0.826
31 | O=C(O)c1ccccc1Nc1cccc(C(F)(F)F)c1 [Flufenamic acid] | 1.11 | 1.08 | 0.674 | 1.09 | 0.711 | 1.36
32 | O=C(Nc1cnn2ccc(N3CCC[C@@H]3c3cc(F)ccc3F)nc12)N1CC[C@H](O)C1 [Larotrectinib (LOXO-101) sulfate] | 0.597 | 0.899 | 1.05 | 0.634 | 0.551 | 1.27
33 | Cc1cc(O)c2c(c1)C(=O)c1cc(O)cc(O)c1C2=O [Emodin] | 1.3 | 1.13 | 1.01 | 1 | 1.85 | 0.712
34 | CC1=C(/C=C/C(C)=C/C=C/C(C)=C/CO)C(C)(C)CCC1 [Vitamin A] | 0.784 | 1.06 | 0.821 | 1.61 | 0.745 | 1.33
35 | O=c1[nH]c(=O)n([C@H]2C[C@H](O)[C@@H](CO)O2)cc1/C=C/Br [Brivudine] | 1.21 | 0.849 | 0.765 | 1.07 | 0.725 | 0.962
36 | COCCOc1cnc2ccn([C@H](C)c3nnc4c(F)cc(-c5cnn(C)c5)cn34)c(=O)c2c1 | 1.01 | 1.18 | 1.5 | 1.29 | 1.39 | 1.46
37 | CC1OC2(CS1)CN1CCC2CC1 (configuration not stated) [Cevimeline] | 1.52 | 1.3 | 0.896 | 1.55 | 0.72 | 1.48
38 | O=C(O)COC(=O)Cc1ccccc1Nc1c(Cl)cccc1Cl [Aceclofenac] | 1.26 | 0.455 | 1.1 | 0.795 | 0.607 | 0.86
39 | Cc1cc(CN2CCN(c3c(Br)cnc4nc(-c5ccc(N6CCN(C)CC6)cc5)[nH]c34)CC2)no1 | 1.51 | 1.27 | 1.12 | 0.806 | 1.67 | 1.25
40 | CCCc1cc(C)[nH]c(=O)c1CNC(=O)c1cc(-c2ccc(N3CCN(C(C)C)CC3)nc2)cc2c1cnn2C(C)C | 1.57 | 1.62 | 1.42 | 2.34 | 1.03 | 1.18
41 | NC1(Cc2ccc(Cl)cc2)CCN(c2ncnc3[nH]ccc23)CC1 | 1.5 | 1.13 | 1.5 | 1.39 | 1.17 | 1.39
42 | C=C1C(=O)O[C@H]2[C@H]1CC/C(C)=C/CC[C@@]1(C)O[C@@H]21 [(-)-Parthenolide] | 3.29 | 1.26 | 3.27 | 2.7 | 1.55 | 1.16
43 | O=c1sn(-c2cccc3ccccc23)c(=O)n1Cc1ccccc1 [Tideglusib] | 0.967 | 0.321 | 0.768 | 0.656 | 0.456 | 1.14
44 | Cc1cccc(Nc2ccncc2S(=O)(=O)NC(=O)NC(C)C)c1 [Torsemide] | 0.608 | 0.66 | 0.572 | 0.798 | 0.917 | 0.866
45 | Cc1nc2cccc(N)c2c(=O)n1C1CCC(=O)NC1=O (configuration not stated) [Avadomide(CC-122)] | 0.872 | 1.22 | 1.16 | 1.02 | 0.382 | 0.966
46 | OC[C@H]1O[C@@H](OCCc2ccc(O)cc2)[C@H](O)[C@@H](O)[C@@H]1O [Salidroside] | 1.05 | 0.737 | 0.796 | 0.815 | 0.763 | 1.5
47 | COc1cc(C(=O)NC2CCCNC2)cc(OC)c1OC (configuration not stated) [Troxipide] | 1.15 | 1.12 | 1.81 | 0.842 | 1.83 | 1.43
